GIRK2 act = Activators of human GIRK2-containing channels. HEK293 GIRK2/NPY4 cells, thallium flux fluorescence. activation (% efficacy), % for hits at 37.5 µM. AID 1259324. P48051. 34,000 tested, under 10 active;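 active = primary screen hit, no activity in plain HEK293 cells, and in GIRK2-only cells above 5% efficacy rising with concentration; inactive = the rest, including fluorescent compounds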;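 note: efficacy is normalized control-subtracted fluorescence 15 s after thallium addition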
Target sequence (P48051 whole entry, looked up): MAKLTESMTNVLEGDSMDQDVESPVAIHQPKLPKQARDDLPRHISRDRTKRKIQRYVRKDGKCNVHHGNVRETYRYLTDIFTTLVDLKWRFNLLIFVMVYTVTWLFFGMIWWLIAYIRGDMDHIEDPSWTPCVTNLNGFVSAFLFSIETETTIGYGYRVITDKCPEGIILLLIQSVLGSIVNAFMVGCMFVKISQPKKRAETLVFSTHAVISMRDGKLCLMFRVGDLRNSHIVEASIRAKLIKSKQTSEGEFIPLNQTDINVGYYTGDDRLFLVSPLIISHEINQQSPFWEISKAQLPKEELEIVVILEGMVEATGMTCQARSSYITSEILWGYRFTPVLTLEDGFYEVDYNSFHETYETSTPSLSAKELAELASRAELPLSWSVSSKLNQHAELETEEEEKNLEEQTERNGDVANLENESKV
GluA2 TARP mod = GluA2-stargazin AMPA receptor complex modulation. O88602+P19491. HEK293 GluA2+stargazin, membrane potential dye (FDSS), glutamate EC50; hits were called plate by plate, in both directions. calls only at 30 µM. 3.5% of 40,000 active;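 active = any of four per-well response measures lying three or more SD from its plate-wide compound average, in either direction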
The depositor's hits bear a star; i = inactive; · = not tested or not shown; + = active, no number. This excerpt belongs to a sample that is enriched for hits.

SMILES	GIRK2 act	GluA2 TARP mod
O=C(NCCC(O)c1ccco1)C(=O)Nc1ccccc1 (stereo not given)	i	i
Cn1c(=O)c2c(nc(N=Nc3c(O)[nH]c4ccccc34)n2CCc2ccccc2)n(C)c1=O	·	i
Cc1ccc(N2CC(C(=O)Nc3ccc(-n4nnn(CC(N)=O)c4=O)cc3)CC2=O)cc1C (stereo not given)	i	i
CN(C)CCN(C(=O)c1ccn(C)n1)c1nc2ccc(Cl)cc2s1	i	+
COc1ccc(-c2nnc(NC(=O)c3cccc(S(=O)(=O)C(C)C)c3)o2)c(OC)c1	i	+
O=C(NCC1(O)CCOCC1)C(=O)Nc1ccc2c(c1)OCCO2	i	i
COc1ccc(S(=O)(=O)CCCC(=O)Nc2nc3ccc([N+](=O)[O-])cc3s2)cc1	i	+
CCC/C(O)=C(\C#N)c1nc2ccccc2[nH]1	i	+
COc1ccc(Cl)cc1S(=O)(=O)N(CCc1ccccc1)Cc1ccccn1	i	i
NCc1nnnn1C1CCCCC1	i	i
CCC(C)NC(=O)c1cc2cccc(OC)c2oc1=O (stereo not given)	i	i
O=C(NCC1(c2cccs2)CCOCC1)c1cc(=O)c2ccccc2o1	i	i
COc1ccc(F)cc1S(=O)(=O)NCCC(O)C(C)(C)C (stereo not given)	i	+
Cc1ccc(S(=O)(=O)NCCCC(=O)O)c(C)c1N(C)S(=O)(=O)c1ccccc1	·	i
CCCc1ccc(S(=O)(=O)Nc2ccc3c(c2)N(C(=O)C(C)(C)C)CC3)cc1	i	+
CC(=O)N1CCc2c(sc(NC(=O)c3cc(C)no3)c2C(N)=O)C1	i	+
COc1ccc(-c2nnc(NC(C)=O)o2)cc1OC	i	+
Cc1nc2sccn2c(=O)c1NC(=O)Nc1ccc(F)cc1F	i	i
O=C(NCCCn1cccc1)c1ccccc1C(F)(F)F	i	i
O=C(CSC(F)(F)C(F)(F)C(F)(F)F)N1CCOCC1	·	i
CCCC(CCC)C(=O)Nc1cc(C)nn1-c1nc2c(cnn2-c2ccc(C)c(C)c2)c(=O)[nH]1	i	i
CSc1ccccc1C(=O)NCC1CCN(C(C)C)CC1	·	i
COc1cc(/C=C2/SC(=S)N(c3ccc(C)c(C)c3)C2=O)ccc1O	·	i
O=C(C1c2ccccc2Oc2ccccc21)N1CCN(c2ccc(-c3ccncc3)nn2)CC1	i	+
Cc1ccsc1C(O)CNC(=O)C(c1ccccc1)c1ccccc1 (stereo not given)	i	+
SMILES	GIRK2 act	GluA2 TARP mod
CCc1ccc(NCc2cc3ccc(OC)cc3n(CC(=O)Nc3ccccc3F)c2=O)cc1	·	i
COc1cc([N+](=O)[O-])cc2sc(NC(=O)c3ccno3)nc12	i	+
COc1ccc(/C=C2\Oc3c(cc4c(c3C)OCN(Cc3ccco3)C4)C2=O)cc1OC	i	+
COc1ccc(CCS(=O)(=O)NCC(O)c2ccc(C(F)(F)F)cc2)cc1 (stereo not given)	i	+
C=CCN1CC(c2nc3ccccc3n2Cc2ccccc2C)CC1=O (stereo not given)	·	i
COc1ccc(S(=O)(=O)Nc2ccccc2C(=O)Nc2ccc([N+](=O)[O-])cc2OC)cc1	i	+
COc1ccc(-c2cc(C(=O)N3CCC(C)CC3)c3c(C)nn(C4CCS(=O)(=O)C4)c3n2)cc1 (stereo not given)	i	i
CCOc1ccc(OCCNC(=O)c2ccc([N+](=O)[O-])cc2)cc1	i	+
COc1cc(NC(=O)c2n[nH]nc2Nc2cccc(Cl)c2)cc(OC)c1	i	+
CCCCN1C(=O)CCc2cc(NC(=O)c3ccc4c(c3)OCO4)ccc21	i	i
CCCNC(=O)Cn1nc2c(c1NC(=O)C1(c3ccc(Cl)cc3)CCCC1)CSC2	i	i
CCCC(CCC)C(=O)N1CCN(c2nccn2CC)CC1	i	+
CSCCC(C)(O)CNS(=O)(=O)c1ccc(Cl)s1 (stereo not given)	i	+
COc1ccc(-n2nnnc2SC(C)C(=O)Nc2cccc(Cl)c2)cc1 (stereo not given)	·	i
O=C(NCc1ccccc1)C(=O)Nc1c2c(nn1-c1cccc(Cl)c1)CS(=O)(=O)C2	i	i
COc1ccc(C2c3cccn3CCN2S(=O)(=O)c2ccccc2F)cc1OC (stereo not given)	i	i
CCOc1ccc(NC(=O)CSc2ncc(S(=O)(=O)c3ccc(C)c(Cl)c3)c(=O)[nH]2)cc1	i	i
Cc1ccc(CNS(=O)(=O)c2ccc3oc(=O)ccc3c2)cc1	i	·
CCc1ccc(/C=C/C(=O)Nc2ccc(S(N)(=O)=O)cc2)o1	·	i
Cn1cccc1C(CNC(=O)C(=O)NCc1ccc(F)cc1)N1CCOCC1 (stereo not given)	i	i
CC(O)(CNC(=O)COc1ccc2ccccc2c1)c1ccccc1 (stereo not given)	i	i
CNC(=O)c1nsc(C(=O)NCc2ccccc2F)c1N	i	i
Cc1cc([N+](=O)[O-])ccc1NC(=O)c1ccc(=O)n(Cc2ccccc2)c1	i	i
Cn1cccc1CN(C(=O)CN1C(=O)CCC1=O)C1CC1	i	·
Cc1cc(-c2nnc(NC(=O)c3ccc(S(C)(=O)=O)cc3)o2)nn1C	i	i
SMILES	GIRK2 act	GluA2 TARP mod
CCCC(=O)NCCOc1ccc2nnc(-c3ccc(OC)c(OC)c3)n2n1	i	+
O=C(Nc1sc2c(c1-c1nc3ccccc3s1)CCN(Cc1ccccc1)C2)c1cccs1	·	+
O=C(Cc1csc(SCC(=O)c2ccccc2)n1)NCc1ccccc1	i	·
O=C(COc1ccc(Cl)cc1)Nc1ccc2c(c1)N(C(=O)C1CCCC1)CC2	i	·
CSc1cccc(NC(=O)NCCNc2nc(C)cc(N(C)C)n2)c1	i	i
N=C1SCC(=O)N1c1ncc(Cc2ccccc2F)s1	·	i
Cc1cccc(Cn2c(=O)c3nscc3n(CC(=O)Nc3ccccc3C)c2=O)c1	i	i
COc1ccc(-c2csc(CN3CCN(C(=O)c4cc5ccccc5o4)CC3)n2)cc1	·	i
COC(=O)c1c(NC(=O)c2ccn(C)n2)sc2c1CCN(Cc1ccccc1)C2	i	+
CC(C)n1nccc1-c1nnc(NC(=O)C(C)(C)Oc2ccc(Cl)cc2)o1	i	i
CCCN(CCC)C(=O)Cn1c(C2CC(=O)N(Cc3ccc(F)cc3)C2)nc2ccccc21 (stereo not given)	i	i
Cc1ccc(S(=O)(=O)NCCC(=O)N/N=C/c2ccc(N(C)C)cc2)cc1	i	·
COc1ccc(F)cc1S(=O)(=O)Nc1ccc(-c2ccc(=O)n(C)n2)cc1	i	i
Cn1c(=O)c2c(ncn2Cc2ccccc2)n(C)c1=O	·	i
O=S(=O)(NCC(O)C1CCCCC1)c1cccc(C(F)(F)F)c1 (stereo not given)	i	·
CCOc1ccc(CC(=O)Nc2cc(-n3c(C)nc4ccccc4c3=O)ccc2F)cc1	i	i
CC(C)N(CC#CCNS(=O)(=O)c1cc(F)ccc1F)C(C)C	·	i
COc1cccc(C(=O)Nc2nnc(-c3cc(OC)c(OC)c(OC)c3)o2)c1	·	+
